{"source": "PubChem BioAssay AID1159580", "about": "(chemical genetic matrix, 2015)", "test": "chemical genetic growth profiling, strain panel (AID 1159580);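 further: tested at 20 µM; growth read once vehicle control cultures reached saturation at 30 °C; 1 = growth at the plate median or of vehicle wells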", "conditions": "S. cerevisiae deletion strains, growth OD", "note": "Values joined by “and” are separate entries in the source; they are usually repeats but may differ in a detail not shown here. Equal entries are not always repeated. About 2,000 (36%) of roughly 5,500 compounds were called active. Inconclusive results (about 18%) are left out. No stated cut-off is given here; in the data, active means normalized growth mostly below about 0.91 (no sharp cut-off); inconclusive means no clear call, values can overlap the other calls; inactive means mostly above about 0.92. Some of the results follow."}
{"smiles": "CN1CCC[C@@H]1CCO[C@](C)(c1ccccc1)c1ccc(Cl)cc1", "values": [{"measurement": "normalized growth", "setting": "locus YAL013W, strain DEP1, stronger effect = lower value", "result": "0.998 (inactive)"}, {"measurement": "normalized growth", "setting": "locus YAL021C, strain ccr4, stronger effect = lower value", "result": "0.88 (active)"}, {"measurement": "normalized growth", "setting": "locus YAL026C, strain drs2, stronger effect = lower value", "result": "0.62 (active)"}, {"measurement": "normalized growth", "setting": "locus YAL030W, strain snc1, stronger effect = lower value", "result": "1 (inactive)"}, {"measurement": "normalized growth", "setting": "locus YBL061C, strain skt5, stronger effect = lower value", "result": "0.998 (inactive)"}, {"measurement": "normalized growth", "setting": "locus YBR009C, strain hhf1, stronger effect = lower value", "result": "0.957 (inactive)"}, {"measurement": "normalized growth", "setting": "locus YBR021W, strain FUR4, stronger effect = lower value", "result": "0.671 (active)"}, {"measurement": "normalized growth", "setting": "locus YBR023C, strain chs3, stronger effect = lower value", "result": "0.949 (inactive)"}, {"measurement": "normalized growth", "setting": "locus YBR171W, strain sec66, stronger effect = lower value", "result": "0.997 (inactive)"}, {"measurement": "normalized growth", "setting": "locus YBR229C, strain ROT2, stronger effect = lower value", "result": "1.01 (inactive)"}, {"measurement": "normalized growth", "setting": "locus YBR231C, strain swc5, stronger effect = lower value", "result": "0.984 (inactive)"}, {"measurement": "normalized growth", "setting": "locus YBR279W, strain paf1, stronger effect = lower value", "result": "0.964 (inactive)"}, {"measurement": "normalized growth", "setting": "locus YCL011C, strain gbp2, stronger effect = lower value", "result": "0.959 (inactive)"}, {"measurement": "normalized growth", "setting": "locus YCL016C, strain dcc1, stronger effect = lower value", "result": "0.968 (inactive)"}, {"measurement": "normalized growth", "setting": "locus YCL029C, strain bik1, stronger effect = lower value", "result": "0.991 (inactive)"}, {"measurement": "normalized growth", "setting": "locus YCL069W, strain vba3, stronger effect = lower value", "result": "0.969 (inactive)"}, {"measurement": "normalized growth", "setting": "locus YCR088W, strain abp1, stronger effect = lower value", "result": "0.999 (inactive)"}, {"measurement": "normalized growth", "setting": "locus YDL005C, strain med2, stronger effect = lower value", "result": "1 (inactive)"}, {"measurement": "normalized growth", "setting": "locus YDL035C, strain GPR1, stronger effect = lower value", "result": "0.913 (inactive)"}, {"measurement": "normalized growth", "setting": "locus YDL040C, strain nat1, stronger effect = lower value", "result": "1 (inactive)"}, {"measurement": "normalized growth", "setting": "locus YDL074C, strain BRE1, stronger effect = lower value", "result": "0.817 (inactive)"}, {"measurement": "normalized growth", "setting": "locus YDL101C, strain DUN1, stronger effect = lower value", "result": "1.01 (inactive)"}, {"measurement": "normalized growth", "setting": "locus YDL134C, strain PPH21, stronger effect = lower value", "result": "1.01 (inactive)"}, {"measurement": "normalized growth", "setting": "locus YDL185W, strain tfp1, stronger effect = lower value", "result": "0.99 (inactive)"}, {"measurement": "normalized growth", "setting": "locus YDL192W, strain arf1, stronger effect = lower value", "result": "1.01 (inactive)"}, {"measurement": "normalized growth", "setting": "locus YDR001C, strain nth1, stronger effect = lower value", "result": "1.02 (inactive)"}, {"measurement": "normalized growth", "setting": "locus YDR069C, strain doa4, stronger effect = lower value", "result": "0.955 (inactive)"}, {"measurement": "normalized growth", "setting": "locus YDR101C, strain arx1, stronger effect = lower value", "result": "0.988 (inactive)"}, {"measurement": "normalized growth", "setting": "locus YDR137W, strain rgp1, stronger effect = lower value", "result": "1.24 [resistant] (active)"}, {"measurement": "normalized growth", "setting": "locus YDR150W, strain NUM1, stronger effect = lower value", "result": "1.02 (inactive)"}, {"measurement": "normalized growth", "setting": "locus YDR159W, strain sac3, stronger effect = lower value", "result": "1.01 (inactive)"}, {"measurement": "normalized growth", "setting": "locus YDR162C, strain NBP2, stronger effect = lower value", "result": "0.993 (inactive)"}, {"measurement": "normalized growth", "setting": "locus YDR195W, strain ref2", "result": "1.08 (inactive)"}, {"measurement": "normalized growth", "setting": "locus YDR297W, strain sur2, stronger effect = lower value", "result": "0.998 (inactive)"}, {"measurement": "normalized growth", "setting": "locus YDR318W, strain mcm21, stronger effect = lower value", "result": "0.984 (inactive)"}, {"measurement": "normalized growth", "setting": "locus YDR334W, strain swr1, stronger effect = lower value", "result": "1.01 (inactive)"}, {"measurement": "normalized growth", "setting": "locus YDR335W, strain msn5, stronger effect = lower value", "result": "0.987 (inactive)"}, {"measurement": "normalized growth", "setting": "locus YDR388W, stronger effect = lower value", "result": "0.911 (active)"}, {"measurement": "normalized growth", "setting": "locus YDR392W, strain spt3, stronger effect = lower value", "result": "0.866 (inactive)"}, {"measurement": "normalized growth", "setting": "locus YDR502C, strain sam2, stronger effect = lower value", "result": "0.97 (inactive)"}, {"measurement": "normalized growth", "setting": "locus YEL003W, strain gim4, stronger effect = lower value", "result": "0.952 (inactive)"}, {"measurement": "normalized growth", "setting": "locus YEL037C, strain rad23, stronger effect = lower value", "result": "0.993 (inactive)"}, {"measurement": "normalized growth", "setting": "locus YEL061C, strain CIN8 (second series), stronger effect = lower value", "result": "1 (inactive)"}, {"measurement": "normalized growth", "setting": "locus YEL061C, strain CIN8, stronger effect = lower value", "result": "1 (inactive)"}, {"measurement": "normalized growth", "setting": "locus YER015W, strain faa2, stronger effect = lower value", "result": "0.798 (active)"}, {"measurement": "normalized growth", "setting": "locus YER016W, strain bim1, stronger effect = lower value", "result": "0.992 (inactive)"}, {"measurement": "normalized growth", "setting": "locus YER110C, stronger effect = lower value", "result": "0.999 (inactive)"}, {"measurement": "normalized growth", "setting": "locus YER111C, strain swi4, stronger effect = lower value", "result": "1.02 (inactive)"}, {"measurement": "normalized growth", "setting": "locus YER155C, strain BEM2 (second series), stronger effect = lower value", "result": "0.818 (active)"}, {"measurement": "normalized growth", "setting": "locus YER155C, strain BEM2, stronger effect = lower value", "result": "1.03 (inactive)"}, {"measurement": "normalized growth", "setting": "locus YER167W, strain BCK2, stronger effect = lower value", "result": "1 (inactive)"}, {"measurement": "normalized growth", "setting": "locus YFR010W, strain ubp6, stronger effect = lower value", "result": "0.898 (active)"}, {"measurement": "normalized growth", "setting": "locus YGL078C, strain dbp3, stronger effect = lower value", "result": "0.99 (inactive)"}, {"measurement": "normalized growth", "setting": "locus YGL086W, strain mad1, stronger effect = lower value", "result": "0.973 (inactive)"}, {"measurement": "normalized growth", "setting": "locus YGL167C, strain pmr1, stronger effect = lower value", "result": "1.02 (inactive)"}, {"measurement": "normalized growth", "setting": "locus YGL173C, strain kem1, stronger effect = lower value", "result": "0.955 (inactive)"}, {"measurement": "normalized growth", "setting": "locus YGL227W, strain vid30, stronger effect = lower value", "result": "0.996 (inactive)"}, {"measurement": "normalized growth", "setting": "locus YGL240W, strain doc1, stronger effect = lower value", "result": "0.919 (inactive)"}, {"measurement": "normalized growth", "setting": "locus YGL248W, strain PDE1, stronger effect = lower value", "result": "1.01 (inactive)"}, {"measurement": "normalized growth", "setting": "locus YGL253W, strain hxk2, stronger effect = lower value", "result": "0.916 (inactive)"}, {"measurement": "normalized growth", "setting": "locus YGR078C, strain PAC10, stronger effect = lower value", "result": "0.95 (inactive)"}, {"measurement": "normalized growth", "setting": "locus YGR135W, strain pre9, stronger effect = lower value", "result": "0.879 (active)"}, {"measurement": "normalized growth", "setting": "locus YGR229C, strain SMI1, stronger effect = lower value", "result": "0.491 (active)"}, {"measurement": "normalized growth", "setting": "locus YGR252W, strain gcn5, stronger effect = lower value", "result": "0.688 (active)"}, {"measurement": "normalized growth", "setting": "locus YHR013C, strain ard1, stronger effect = lower value", "result": "0.856 (inactive)"}, {"measurement": "normalized growth", "setting": "locus YHR027C, strain rpn1, stronger effect = lower value", "result": "0.904 (active)"}, {"measurement": "normalized growth", "setting": "locus YHR030C, strain SLT2, stronger effect = lower value", "result": "0.843 (active) and 0.985 (inactive)"}, {"measurement": "normalized growth", "setting": "locus YHR079C, strain IRE1 (second series), stronger effect = lower value", "result": "0.994 (inactive)"}, {"measurement": "normalized growth", "setting": "locus YHR079C, strain IRE1, stronger effect = lower value", "result": "0.992 (inactive)"}, {"measurement": "normalized growth", "setting": "locus YHR094C, strain hxt1, stronger effect = lower value", "result": "0.994 (inactive)"}, {"measurement": "normalized growth", "setting": "locus YHR129C, strain ARP1, stronger effect = lower value", "result": "1.01 (inactive)"}, {"measurement": "normalized growth", "setting": "locus YHR142W, strain chs7, stronger effect = lower value", "result": "0.884 (inactive)"}, {"measurement": "normalized growth", "setting": "locus YHR200W, strain rpn10, stronger effect = lower value", "result": "1 (inactive)"}, {"measurement": "normalized growth", "setting": "locus YIL066C, strain RNR3, stronger effect = lower value", "result": "0.978 (inactive)"}, {"measurement": "normalized growth", "setting": "locus YIL073C, strain SPO22, stronger effect = lower value", "result": "0.904 (inactive)"}, {"measurement": "normalized growth", "setting": "locus YIL125W, strain kgd1, stronger effect = lower value", "result": "0.999 (inactive)"}, {"measurement": "normalized growth", "setting": "locus YIR030C, strain dcg1, stronger effect = lower value", "result": "0.993 (inactive)"}, {"measurement": "normalized growth", "setting": "locus YJL092W, strain hpr5, stronger effect = lower value", "result": "0.982 (inactive)"}, {"measurement": "normalized growth", "setting": "locus YJL095W, strain BCK1 (second series), stronger effect = lower value", "result": "0.923 (inactive)"}, {"measurement": "normalized growth", "setting": "locus YJL095W, strain BCK1, stronger effect = lower value", "result": "0.745 (active) and 0.991 (inactive)"}, {"measurement": "normalized growth", "setting": "locus YJL115W, strain asf1, stronger effect = lower value", "result": "0.999 (inactive)"}, {"measurement": "normalized growth", "setting": "locus YJL129C, strain trk1, stronger effect = lower value", "result": "0.921 (inactive)"}, {"measurement": "normalized growth", "setting": "locus YJL134W, strain LCB3, stronger effect = lower value", "result": "1.01 (inactive)"}, {"measurement": "normalized growth", "setting": "locus YJL154C, strain vps35, stronger effect = lower value", "result": "0.996 (inactive)"}, {"measurement": "normalized growth", "setting": "locus YJL164C, strain tpk1, stronger effect = lower value", "result": "0.937 (inactive)"}, {"measurement": "normalized growth", "setting": "locus YJL166W, strain qcr8, stronger effect = lower value", "result": "0.94 (inactive)"}, {"measurement": "normalized growth", "setting": "locus YJL168C, strain set2, stronger effect = lower value", "result": "1 (inactive)"}, {"measurement": "normalized growth", "setting": "locus YJL187C, strain SWE1 (second series), stronger effect = lower value", "result": "0.987 (inactive)"}, {"measurement": "normalized growth", "setting": "locus YJL187C, strain SWE1, stronger effect = lower value", "result": "0.992 (inactive)"}, {"measurement": "normalized growth", "setting": "locus YJR043C, strain POL32, stronger effect = lower value", "result": "1.03 (inactive)"}, {"measurement": "normalized growth", "setting": "locus YJR066W, strain TOR1, stronger effect = lower value", "result": "0.97 (inactive)"}]}
